# Screening results (PubChem BioAssay)
# Hits are enriched below; roughly 8.9% of the tested compounds scored in any of these assays.
# KB-3-1 cytotox – qHTS assay for MDR1-selective chemotherapeutics: Primary screen using the parental adenocarcinoma cell KB-3-1. Potency, µM (top dose mostly 46.1 µM), actives largely listed as cytotoxic. KB-3-1 viability, CellTiter-Glo ATP luminescence, 72 h. 400,000 tested, 1.4% active. AID 1347075, 2019; further: potency means the concentration at half of the fitted maximal effect; on the % scale 0 is the no-effect control and ±100 the full control effect; nearly all actives have a fitted effect of over 60% in size
#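 Viability of parental KB-3-1 cells, measured by CellTiter-Glo luminescence, followed a 72 h incubation at 37 °C with pinned compounds in phenol-red-free DMEM containing 10% FBS.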
# D3 antag – qHTS of D3 Dopamine Receptor Antagonist: qHTS; D(3) dopamine receptor (Homo sapiens), P35462; D3R cells, DiscoveRx beta-arrestin luminescence, antagonist mode; hits give low values; max response, negative = inhibition, %; 360,000 tested, 2.5% active; AID 652054, 2013; in the data active means max response below about -50%; inconclusive means no clear call, values can overlap the other calls; further: on the % scale 0 is the no-effect control and ±100 the full control effect
# Target sequence (P35462 whole entry, looked up): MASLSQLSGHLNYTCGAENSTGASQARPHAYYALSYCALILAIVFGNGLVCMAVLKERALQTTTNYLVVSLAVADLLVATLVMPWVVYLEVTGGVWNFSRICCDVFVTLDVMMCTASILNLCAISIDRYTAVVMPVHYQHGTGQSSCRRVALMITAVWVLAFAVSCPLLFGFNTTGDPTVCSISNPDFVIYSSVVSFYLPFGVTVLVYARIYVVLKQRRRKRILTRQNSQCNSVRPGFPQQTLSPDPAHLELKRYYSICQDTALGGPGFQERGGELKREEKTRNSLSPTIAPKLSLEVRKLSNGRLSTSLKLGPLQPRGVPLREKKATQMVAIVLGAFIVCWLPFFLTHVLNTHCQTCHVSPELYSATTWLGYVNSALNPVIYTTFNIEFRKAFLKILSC
#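 Cells plated overnight at 1500 cells/well, then exposed to library compounds with dopamine controls for 90 minutes at 37 degrees C. DiscoveRx reagent added for 30–60 minutes at room temperature; luminescence read, quantitative HTS format.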
# MCF10A rereplic – A quantitative high throughput screen for small molecules that induce DNA re-replication in MCF 10a normal breast cells; MCF 10A DNA re-replication, Hoechst nuclear intensity, 48 h; Potency, µM (series often up to 46.1 µM), for the others: top-dose activity, positive = re-replication, actives largely listed as activators; 350,000 tested, 2.9% active; AID 624296, 2012; further: potency means the concentration at half of the fitted maximal effect; % of control where 0% means no effect; nearly all actives have a fitted effect of over 50% in size
# SW480 rerep – A quantitative high throughput screen for small molecules that induce DNA re-replication in SW480 colon adenocarcinoma cells; Potency, µM (series often up to 46.1 µM), for inactives: at the highest dose re-replication activation, actives largely listed as activators; SW480 DNA re-replication, Hoechst DNA content imaging, 48 h; 340,000 tested, 1.8% active; further: potency means the concentration at half of the fitted maximal effect; % of control where 0% means no effect; nearly all actives have a fitted effect of over 55% in size
#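 Treated cells incubate 48 hr (37 C, 5% CO2), are stained 40 min with Hoechst, and nuclear fluorescence is enumerated; a rise in nuclei with high DNA signal marks re-replication.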
# DRD3 agonist – qHTS of D3 Dopamine Receptor Agonist: qHTS; D3R DiscoveRx beta-arrestin cells, luminescence, 90 min; max activation, %; 410,000 tested, 0.58% active; AID 652048, 2013; in the data active means max activation above about 30%; further: 0% is about no effect
#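 Agonist mode: compounds and dopamine controls were applied to plated cells for 90 min at 37 degrees C after an overnight attachment at 1500 cells/well. Luminescent read-out followed 30 - 60 minutes at room temperature with DiscoveRx detection reagent.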
# KB-V1 MDR tox – qHTS assay for MDR1-selective chemotherapeutics: Primary screen using the drug-selected MDR subline cells KB-V1 | KB-V1 MDR cells viability, CellTiter-Glo, 72 h | Potency, µM (titrated, usually from 46.1 µM), hits mostly cytotoxic | 400,000 tested, 3.4% active | AID 1347076, 2019; further: potency means the concentration at half of the fitted maximal effect; on the % scale 0 is the no-effect control and ±100 the full control effect; nearly all actives have a fitted effect of over 60% in size
#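 qHTS viability screen in drug-selected KB-V1 MDR cells: 72 h compound treatment at 37 degrees C, ATP luminescence end point.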
# Starred values were filed as active, the others as inactive; i = inactive; u = inconclusive; x = no result shown. Unless noted, the call rests on the fitted dose curve; in most records, active means well fitted curve in the direction sought with a large enough effect; inconclusive means small, poorly fitted or top-dose-only effect, or another doubt; inactive means no such curve, though single readings can be large; an effect the other way counts as inactive or inconclusive.
SMILES,KB-3-1 cytotox,D3 antag,MCF10A rereplic,SW480 rerep,DRD3 agonist,KB-V1 MDR tox
Cc1ccc(NS(=O)(=O)c2cccc(C(=O)N3CCN(c4ncccn4)CC3)c2)cc1,i,12.7,u,4.7%,8.9,8.2µM*
CC(=O)Nc1ccc(OCCOc2ccc(NC(C)=O)cc2)cc1,i,6.5,-0.3%,16.3%,-4.8,i
CCNS(=O)(=O)c1ccc(CCC(=O)Nc2cc(Cl)ccc2Oc2ccccc2)cc1,i,45.3,4.8%,2.5%,15.8,16.4µM*
Cc1cccc(-c2nc(S(=O)(=O)c3ccc(F)cc3)c(NCCCN3CCOCC3)o2)c1,i,-72.7*,28.5%,17.3%,-11.8,i
COc1ccc(S(=O)(=O)N2Cc3ccccc3CC2C(=O)Nc2nccs2)cc1OC (stereo not drawn),i,25.9,13.1%,-0.8%,5.4,u
COCCCNC(=O)Cn1cnc2sc(C)c(S(=O)(=O)N3CCC(C)CC3)c2c1=O,i,x,x,x,-6.8,i
O=C1CC(c2c(Cl)cccc2Cl)c2c(ccc3ccccc23)N1 (stereo not drawn),i,x,x,x,9.1,i
Cc1cc(C)n2nc(SCC(=O)Nc3cccc(C(F)(F)F)c3)nc2n1,u,x,x,x,-4.8,20.6µM*
CCN(CC)S(=O)(=O)c1ccc(NC(=O)C2c3ccccc3Oc3ccccc32)cc1,i,u,-38.0%,1.6%,-8.0,18.4µM*
COC(=O)[C@@]1(Cc2ccc(OC)cc2)[C@H]2c3cc(C(=O)N4CCCC4)n(Cc4ccc(C)c(F)c4F)c3C[C@H]2CN1C(=O)c1ccccc1,u,-25.3,x,x,-7.1,7.31µM*
COc1cc(CNC(=O)Nc2nc(C(N)Cc3ccc(C(F)(F)F)cc3)cs2)cc(OC)c1OC (stereo not drawn),u,-12.1,x,x,-6.6,i
O=C(c1ccc(Cl)cc1)N1CCC(c2ccncc2)CC1,u,x,x,x,-2.3,i
Cc1ccc(N=c2c([N+](=O)[O-])nn(-c3ccccc3)n2O)c(C)c1,u,-2.3,10µM*,u,18.8,i
Cc1ccc(N2C(=O)CSC23C(=O)N(Cc2ccccc2F)c2ccccc23)cc1F (stereo not drawn),u,x,x,x,-11.3,10.3µM*
COc1ccc(-c2[nH]ncc2/C=N/NC(=O)c2ccc(Br)cc2)c(OC)c1,i,-65.5*,-0.7%,-1.7%,-37.7,i
CCOc1ccc(CCNC(=O)Cn2nc(CC)n3c(cc4sccc43)c2=O)cc1,x,x,x,x,-14.8,x
Cc1ccc(-n2nc3c(=O)n(C(C)C(=O)NCc4ccccc4C)nc(C)c3c2C)cc1 (stereo not drawn),14.6µM*,x,x,x,-15.8,i
O=C(CN1C(=O)S/C(=C\c2ccccc2Cl)C1=O)NCCCn1ccnc1,i,10.4,-7.2%,-8.7%,8.2,i
Cn1c(O)c(N=NC(=O)c2ccco2)c2ccccc21,i,7.4,u,31.1%,6.3,i
NC(=S)N=Nc1c(O)n(Cc2ccc(Br)cc2)c2ccccc12,3.26µM*,u,5.8µM*,8.2µM*,-2.5,4.61µM*
COc1cc(Cl)nn(-c2ccccc2)c1=O,i,-5.1,0.1%,18.2%,1.4,i
COc1ccccc1CCNC(=O)Cc1c(C)c2c(O)cc(C)cc2oc1=O,i,x,x,x,22.0,i
COC(=O)c1cc2sccc2n1CC(=O)Nc1ccc(C)cc1C,i,x,x,x,8.3,i
CN(C)c1ccc(/C=C/c2ccnc3c(N)cccc23)cc1,u,x,x,x,x,i
Cc1ccc(NC(=O)C2=C(C(=O)O)CCCC2)cc1Br,i,-17.3,4.9%,8.2µM*,1.1,i
CCOc1ccccc1NC(=O)CSc1nc2c([nH]c3ccccc32)c(=O)n1-c1ccccc1,x,x,x,x,-10.5,x
O=c1c(Cl)cc(Cl)nn1-c1ccccc1,u,-16.9,5.8µM*,u,1.2,u
CC(=O)c1sc(Nc2ccccn2)nc1C,14.6µM*,-10.1,17.4%,-1.0%,6.9,u
COc1cccc(NC(=O)NNC(=O)CCc2ccc(O)c(O)c2)c1,i,-19.3,-0.7%,-6.4%,66.9*,u
